The supplement of paper PMC10849652
The full data set covers some 8,800 targets. This sample favours those with a hit. About 0.5% of all pairs of compound and target were hits.

What was measured:
Assay in all cases: log2 fold change, soluble protein after heating vs DMSO (PISA); higher = thermal stabilisation; K562 lysate, 10 uM; active = over 0.2 and 3.5 SD of the protein, either way, in both replicates (recomputed)
nilotinib = compound: Cc1cn(-c2cc(NC(=O)c3ccc(C)c(Nc4nccc(-c5cccnc5)n4)c3)cc(C(F)(F)F)c2)cn1 [nilotinib]
Method in brief: (§1)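 Log-two fold change in thermal stability relative to solvent controls is reported from duplicates. For each sample, crude K562 extract from dounce-homogenised pellets in PBS pH 7.4 with 1 mM MgCl2, at 1 mg/mL protein, was treated with 10 μM compound for 30 min. Aliquots heated for 3 min across 48°C-58°C were pooled, brought to 0.5% NP-40 at 4°C and cleared at 21,000xg for 90 min. The supernatant was quantified by TMTpro 16plex LC-MS/MS with channel sums equalised.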

[1] = compound: Cc1nc(Nc2n[nH]c3c2CN(C(=O)N[C@H](CN(C)C)c2ccccc2)C3(C)C)c2sccc2n1
Method in brief: as §1

dasatinib = compound: Cc1nc(Nc2ncc(C(=O)Nc3c(C)cccc3Cl)s2)cc(N2CCN(CCO)CC2)n1 [dasatinib]
Method in brief: as §1

[2] = compound: Cc1ncc(-c2ccnc(Nc3ccc(S(C)(=O)=O)cc3)n2)n1C(C)C
Method in brief: as §1

[3] = compound: Cn1cc(-c2ccc3c(c2)CCN3C(=O)Cc2cccc(C(F)(F)F)c2)c2c(N)ncnc21
Method in brief: as §1

quisinostat = compound: Cn1cc(CNCC2CCN(c3ncc(C(=O)NO)cn3)CC2)c2ccccc21 [quisinostat]
Method in brief: as §1

tipifarnib = compound: Cn1cncc1[C@@](N)(c1ccc(Cl)cc1)c1ccc2c(c1)c(-c1cccc(Cl)c1)cc(=O)n2C [tipifarnib]
Method in brief: as §1

[4] = compound: NC(=O)Nc1cc(-c2cccc(F)c2)sc1C(=O)N[C@H]1CCCNC1
Method in brief: as §1

[5] = compound: NC1(c2ccc(-c3nc4ccn5c(=O)[nH]nc5c4cc3-c3ccccc3)cc2)CCC1
Method in brief: as §1

[6] = compound: NCC(=O)Nc1ccc(-n2nc(C(F)(F)F)cc2-c2ccc3c(ccc4ccccc43)c2)cc1
Method in brief: as §1

vorinostat = compound: O=C(CCCCCCC(=O)Nc1ccccc1)NO [vorinostat]
Method in brief: as §1

silmitasertib = compound: O=C(O)c1ccc2c(c1)nc(Nc1cccc(Cl)c1)c1ccncc12 [silmitasertib]
Method in brief: as §1

[7] = compound: O=C1NC(=O)C(c2cnc3ccccn23)=C1c1cn2c3c(cc(F)cc13)CN(C(=O)N1CCCCC1)CC2
Method in brief: as §1

entospletinib = compound: c1cn2cc(-c3ccc4cn[nH]c4c3)nc(Nc3ccc(N4CCOCC4)cc3)c2n1 [entospletinib]
Method in brief: as §1

[8] = compound: NC(=O)c1cnc(N[C@@H]2CCCC[C@@H]2N)nc1Nc1cccc(-n2nccn2)c1
Method in brief: as §1

Measured: log2 fold change

VHL (UniProt P40337)
UniProt P40337, sequence (P40337 whole entry, looked up): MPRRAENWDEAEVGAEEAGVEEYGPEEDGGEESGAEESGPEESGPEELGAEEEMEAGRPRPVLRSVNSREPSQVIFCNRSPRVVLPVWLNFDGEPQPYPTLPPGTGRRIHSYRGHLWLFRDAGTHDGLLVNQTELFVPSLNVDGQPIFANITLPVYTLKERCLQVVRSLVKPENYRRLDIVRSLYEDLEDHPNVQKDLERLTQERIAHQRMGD
inactive: nilotinib -0.01 | [1] 0.04 | dasatinib 0 | [2] -0.056 | [3] 0.079 | quisinostat -0.056 | tipifarnib 0.022 | [4] 0.077 | [5] 0.04 | [6] 0.015 | vorinostat -0.289 | silmitasertib -0.038 | [7] -0.011 | entospletinib -0.001

USP22 (UniProt Q9UPT9)
UniProt Q9UPT9, sequence (Q9UPT9 whole entry, looked up): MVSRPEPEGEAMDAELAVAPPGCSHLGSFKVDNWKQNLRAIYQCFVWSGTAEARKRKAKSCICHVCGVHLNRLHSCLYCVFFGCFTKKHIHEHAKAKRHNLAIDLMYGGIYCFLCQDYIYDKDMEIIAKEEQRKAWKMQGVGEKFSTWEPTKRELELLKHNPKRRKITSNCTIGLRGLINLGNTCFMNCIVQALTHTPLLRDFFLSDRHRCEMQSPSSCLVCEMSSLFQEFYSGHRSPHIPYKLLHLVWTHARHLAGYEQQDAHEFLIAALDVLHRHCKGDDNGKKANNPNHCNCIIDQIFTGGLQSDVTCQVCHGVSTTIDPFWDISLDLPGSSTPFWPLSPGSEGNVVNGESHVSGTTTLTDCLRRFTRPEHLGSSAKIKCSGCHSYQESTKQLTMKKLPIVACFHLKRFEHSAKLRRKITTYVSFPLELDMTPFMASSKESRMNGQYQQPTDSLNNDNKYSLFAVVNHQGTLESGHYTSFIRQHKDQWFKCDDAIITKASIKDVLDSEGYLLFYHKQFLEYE
inactive: nilotinib -0.032 | [1] 0.002 | dasatinib 0.022 | [2] 0.037 | [3] 0.028 | quisinostat -0.065 | tipifarnib -0.028 | [4] 0.004 | [5] -0.012 | [6] -0.069 | silmitasertib -0.045 | [7] 0.001 | entospletinib 0.059
active: vorinostat -0.323

WAC isoform 5 (UniProt Q9BTA9)
UniProt Q9BTA9, sequence (Q9BTA9 whole entry, looked up): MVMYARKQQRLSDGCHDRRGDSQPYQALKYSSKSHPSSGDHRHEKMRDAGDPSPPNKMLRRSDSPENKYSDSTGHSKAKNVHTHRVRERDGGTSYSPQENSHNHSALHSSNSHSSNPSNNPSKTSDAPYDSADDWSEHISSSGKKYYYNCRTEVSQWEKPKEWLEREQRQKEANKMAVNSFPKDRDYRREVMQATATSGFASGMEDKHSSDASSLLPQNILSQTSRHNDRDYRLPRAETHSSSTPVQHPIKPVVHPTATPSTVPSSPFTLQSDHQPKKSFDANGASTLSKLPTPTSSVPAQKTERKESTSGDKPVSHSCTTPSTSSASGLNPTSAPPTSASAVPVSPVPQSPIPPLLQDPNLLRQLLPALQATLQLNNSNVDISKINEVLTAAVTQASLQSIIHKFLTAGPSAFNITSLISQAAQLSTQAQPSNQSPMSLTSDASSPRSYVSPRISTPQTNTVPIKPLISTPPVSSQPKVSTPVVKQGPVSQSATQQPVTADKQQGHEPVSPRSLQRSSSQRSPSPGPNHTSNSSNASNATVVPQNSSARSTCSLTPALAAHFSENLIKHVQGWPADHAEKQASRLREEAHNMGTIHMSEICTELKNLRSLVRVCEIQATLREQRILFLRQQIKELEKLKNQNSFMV
inactive: dasatinib -0.336 | [3] 0.254 | [5] -0.129 | vorinostat -0.002 | silmitasertib 0.351

UPF3B (UniProt Q9BZI7)
UniProt Q9BZI7, sequence (Q9BZI7 whole entry, looked up): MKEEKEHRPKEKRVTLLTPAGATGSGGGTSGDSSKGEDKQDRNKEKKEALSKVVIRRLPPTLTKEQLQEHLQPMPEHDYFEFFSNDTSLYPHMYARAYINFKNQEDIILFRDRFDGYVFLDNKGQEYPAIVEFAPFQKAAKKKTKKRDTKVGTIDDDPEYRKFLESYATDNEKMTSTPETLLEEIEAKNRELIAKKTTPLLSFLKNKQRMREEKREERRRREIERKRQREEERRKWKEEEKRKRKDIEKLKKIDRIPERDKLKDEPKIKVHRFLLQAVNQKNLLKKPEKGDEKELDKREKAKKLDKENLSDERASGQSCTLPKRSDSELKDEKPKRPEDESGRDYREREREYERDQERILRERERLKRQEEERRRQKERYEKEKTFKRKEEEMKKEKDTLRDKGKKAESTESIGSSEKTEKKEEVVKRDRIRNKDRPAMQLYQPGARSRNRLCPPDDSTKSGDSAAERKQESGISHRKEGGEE
inactive: nilotinib -0.016 | [1] 0.012 | dasatinib 0.004 | [2] 0.014 | [3] 0.005 | quisinostat -0.013 | tipifarnib 0.014 | [4] 0.022 | [8] -0.025 | [5] -0.003 | [6] 0.022 | vorinostat 0.075 | silmitasertib -0.02 | [7] -0.043 | entospletinib -0.049

VPS72 (UniProt Q15906)
UniProt Q15906, sequence (Q15906 whole entry, looked up): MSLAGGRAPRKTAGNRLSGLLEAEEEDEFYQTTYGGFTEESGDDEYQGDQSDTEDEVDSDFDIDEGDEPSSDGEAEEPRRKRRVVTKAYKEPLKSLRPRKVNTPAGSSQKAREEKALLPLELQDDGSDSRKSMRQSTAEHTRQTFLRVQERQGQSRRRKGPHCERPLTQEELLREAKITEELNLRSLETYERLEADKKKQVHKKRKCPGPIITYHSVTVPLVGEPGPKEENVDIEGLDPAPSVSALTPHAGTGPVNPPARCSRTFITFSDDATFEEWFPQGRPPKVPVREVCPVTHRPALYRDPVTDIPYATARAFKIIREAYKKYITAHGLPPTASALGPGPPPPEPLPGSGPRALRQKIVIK
inactive: nilotinib 0.029 | [1] 0.032 | dasatinib -0.054 | [2] 0.05 | [3] 0.073 | quisinostat 0.005 | tipifarnib 0.088 | [4] 0.05 | [8] -0.03 | [5] -0.036 | [6] 0.11 | silmitasertib -0.018 | [7] -0.029 | entospletinib -0.014
active: vorinostat -0.401
